Our source for the growth values is PubChem BioAssay (NCI).

Test in all cases: NCI-60 one-dose screen, 48 h (100 = growth as untreated, 0 = no growth, -100 = all killed)
Details in all cases: 10 µM unless noted

The subject of test [1] is SK-MEL-2 melanoma.
Test [2] deals with EKVX NSCLC.
Test [3] deals with SN12C renal.
The subject of test [4] is UO-31 renal.
Test [5] deals with TK-10 renal.
In test [6] the test system is ACHN renal.
The test system of test [7] is A498 renal.
The test system of test [8] is CCRF-CEM leukemia.
Test [9] relates to MOLT-4 leukemia.
Test [10] has as its system SR leukemia.
The test system of test [11] is RPMI-8226 leukemia.
For test [12], the system named is OVCAR-8 ovarian.
The subject of test [13] is OVCAR-5 ovarian.
Test [14] relates to OVCAR-4 ovarian.
For test [15], the system named is SK-OV-3 ovarian.
The test system of test [16] is IGROV1 ovarian.
Test [17] has as its system OVCAR-3 ovarian.
Test [18] deals with HS 578T breast.
In test [19] the test system is NCI/ADR-RES ovarian.

The panel holds about 83,000 compounds, 20% with a hit somewhere; the sample as a whole holds those more often.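 Single-dose data. Exposure time 48 hours. Values below 10 considered active.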 Unmarked numbers belong to inactive results. Active and inactive are the calls of the source.

For the compound `CCN(CC)CCCNC(=O)c1ccc(N)cc1O`, the growth in [1] was 100%; in test [2], 103%; in test [3], 101%; in test [4], 69.7%; in test [5], 106%; in [6] it was 98.3%. Moreover, the growth in [7] is 56.2%; in test [8] it was -32.8% (active); in test [9] it was 91%; in test [10], 98.3%; in test [11], 94.7%; in test [12], 103%. The growth is 98.9% in test [13]; 118% in test [14]; 105% in test [15]; 91.8% in [16]; 107% in test [17]; 98.4% in test [18]. The growth in [19] is 96.1%.
As for `Clc1ccc(-c2cn(-c3ccccc3)c(-c3ccccc3)n2)cc1`, the growth in [1] is 110%; in [2], 84.5%; in [3], 95.9%; in test [4], 67.8%; in [5], 92.4%; in test [6], 94.6%. Moreover, the growth in [7] is 88.4%; in test [8], -3.48% (active); in test [10] it was -19.6% (active); in [11] it was -54.6% (active); in test [12], 90.7%; in [13], 90%. The growth is 88.1% in test [14]; 102% in test [15]; 48% in test [16]; 80% in test [17]; 102% in test [18]; 93.4% in test [19].
On to `O=C1CCC(N2C(=O)c3cccc(NCCCC4CCN(CCNC(=O)c5cc6c(o5)C(=O)c5ccccc5C6=O)CC4)c3C2=O)C(=O)N1` (configuration not stated), for which the growth is -46.4% (active) in test [1]; -61.8% (active) in test [2]; -95.4% (active) in [3]; -72.9% (active) in [4]; -70.6% (active) in test [5]; -92.4% (active) in [6]. The growth in [8] was 21%; in test [9] it was 21.8%; in test [10] it was 14.5%; in test [12], 6.28% (active); in test [13], -98% (active); in [14] it was -99.3% (active). Also, the growth in test [16] is -50.3% (active); in [17], -90.9% (active); in [18] it was -25.8% (active); in [19], 20.4%.
With `C[C@@H]1CC[C@@H]2[C@@H]1[C@H](OC(=O)/C=C/c1ccccc1)[C@]1(C3CCCCC3)C[C@@H](NC(=O)CO)[C@@]2(C)O1`, the growth in test [1] is 95.9%; in [2] it was 98.4%; in [3], 59.2%; in test [4] it was 72.1%; in [5], 92.3%; in [6], 50.2%. For the same compound, the growth is 44.9% in test [7]; 99.2% in test [8]; 88.9% in test [9]; 93.9% in test [10]; 100% in test [11]; 98.6% in test [12]. Besides, the growth is 94.6% in test [13]; 102% in test [14]; 112% in test [15]; 101% in [16]; 98.6% in [17]; 8.45% (active) in [18]. In addition, the growth in test [19] is 95.4%.
In the case of `Cc1cnc(Nc2ccc(OCCN3CCCC3)cc2)nc1NCc1ccco1`, the growth in test [1] is 97.9%; in [2], 71.5%; in [3], 68.5%; in test [4], 47.8%; in test [5], 79.4%; in test [6], 79.4%. Besides, the growth in test [7] was 71.5%; in [8], 72.7%; in test [11], 50.7%; in test [12], 95.1%; in test [13], 78.1%; in test [14], 59.4%. Besides, the growth in [15] was 108%; in [16], 71%; in test [17], 82.7%; in test [18] it was 80.3%; in [19], 101%.
As to `O=c1[nH]c(NCc2nnnn2-c2ccc(Br)cc2)nc2sc3c(c12)CCCC3`, the growth in test [1] is 108%; in test [2], 96.3%; in test [3] it was 97.6%; in test [4] it was 77.9%; in test [5], 98.1%; in [6], 98.9%. Further, the growth in test [7] is 84.6%; in test [8], 90.8%; in [9], 76.9%; in test [10], 86.3%; in test [11] it was 87.3%; in [12], 81.4%. Besides, the growth in [13] is 100%; in [14], 95.2%; in test [15], 90.6%; in [16], 104%; in test [17] it was 97.8%; in test [18], 100%. Besides, in test [19], the growth is 103%.
Regarding `Nc1ccc(-c2cc3c(Nc4ccc(OCc5cccc(F)c5)c(Cl)c4)ncnc3s2)cc1`, the growth in test [1] is 25.3%; in test [2] it was 21.5%; in test [3] it was 48.4%; in [4], 19.6%; in [5], 32.5%; in [6], 29.6%. Besides, the growth was 39.3% in test [7]; 24% in test [8]; 30% in test [9]; 14.5% in test [10]; 63.1% in test [12]; 77.9% in test [13]. The growth is 54.8% in test [14]; -2.32% (active) in test [15]; 38.2% in test [16]; 46.6% in [17]; 77% in test [18]; 50.4% in test [19].
Consider `NC(=Nc1ccc(N)cc1)C(N)=Nc1ccc(N)cc1`, for which the growth in test [1] was -7.4% (active); in test [2], 107%; in test [3] it was 104%; in test [4], 92.9%; in [5], 87.3%; in test [6] it was 93.4%. In addition, the growth in test [7] was 91.3%; in test [9] it was 124%; in test [12], 85.3%; in test [13] it was 105%; in test [14], 101%; in test [15], 126%. The growth was 84.7% in test [16], 94.1% in [17], 114% in test [18] and 99.6% in test [19].
